Results published in ChEMBL document CHEMBL3988442, “University of Dundee, Small-Polar-MMV Screening Library” (2021).
About 13,000 (27%) of roughly 48,000 compounds showed an effect of 50% or more. The list shows a part of the results.

Test system: Wolbachia pipientis
Assay: Anti-Wolbachia Cell-Based Screen
Format: functional
Design: scale not given: in the data most compounds retested in dose-response had high values
Settings: 5 µM

SMILES | Percent Effect
NC(=O)c1cccnc1N1CCN(c2ncnc3c2CCNC3)CC1 | -13.85%
COc1ccc(C2CCN(CCCC#N)CC2)cc1 | 4.999%
Cc1nc(C2CCNCC2)cc(N(C)CCc2cn[nH]c2)n1 | -7.954%
CN(Cc1cccc(F)c1)C(=O)CN1CCCC(Cn2cncn2)C1 (stereo not drawn) | 16.73%
CNC(=O)[C@@]12CCC3(CCN(C(=O)C(C)C)CC3)[C@@H]1CN(S(C)(=O)=O)C2 | 104.1%
Cc1cnccc1CN1CC[C@H](Oc2cccc(F)c2)[C@@](C)(O)C1 | 130.7%
Cc1ccc(NC2CCN(C(=O)CCCc3ccccn3)CC2)cc1 | 28.87%
O=C(NCC1(N2CCOCC2)CCSC1)Nc1ccncc1 (stereo not drawn) | -3.46%
FC(F)(F)C1CN(Cc2cccc(OCc3ccccn3)c2)CCO1 (stereo not drawn) | 94.94%
CCc1ncc(C(=O)N2CC(Oc3ccccc3Cl)C2)cn1 | 4.007%
O=C(N1CCCC1)N1CCOCC2(CCN(Cc3cccs3)C2)C1.O=C(O)C(F)(F)F (stereo not drawn) | 119.1%
CCOc1cc(C)nc(N2CCN(C(=O)c3cc(Cl)c[nH]3)CC2)n1 | 4.417%
Cc1noc([C@@H]2C[C@H](NC(=O)NC3CCCCC3)CN2C)n1 | -10.92%
CCC(C(=O)NCCc1ccn(-c2ccccc2)n1)N1CCCC1=O (stereo not drawn) | 2.511%
CCN(CC(=O)NC(C)(C)C)Cc1cccc2c1OCCO2 | -0.7065%
CCS(=O)(=O)c1ncc(CN(C)Cc2ccc(C)o2)n1CCOC | -4.34%
CN(C)C(=O)Cn1ccc2cc(NC(=O)N3CCOCC3)ccc21 | -7.307%
N#Cc1ccc(CNC(=O)NC2CCCN(c3ncccn3)C2)cc1 (stereo not drawn) | 10.08%
CCn1cc(CN2CCCC(COc3ccccc3F)C2)cn1 (stereo not drawn) | 9.663%
Cc1cc(C)c(CNC(=O)N2CCC(N3CCNC3=O)CC2)c(=O)[nH]1 | -7.993%
COc1ncccc1C(=O)NCC1Cc2ccccc2O1 (stereo not drawn) | 13.43%
Cc1ccc(-c2nc(C(=O)N(C)CC(=O)N3CCCC3)cs2)c(C)c1 | 2.536%
CC[C@H](C)[C@H](NC(=O)c1ccccc1-n1cnnn1)C(=O)OC | 39.09%
CNC(=O)C1CCN(C(=O)NCc2ccc(C)n2C)CC1 | -3.399%
Cc1nn(C)cc1C1=NS(=O)(=O)N(C)C(C(=O)Nc2ccc(Cl)cc2)=C1 | 140.7%
CNS(=O)(=O)c1ccc(C(=O)N2CCCC2c2ccccc2C)o1 (stereo not drawn) | 116.1%
Cc1nc(Cn2c3c(ccc2=O)CC(NC(C)C)CC3)cs1.O=C(O)C(F)(F)F.O=C(O)C(F)(F)F (stereo not drawn) | 95.6%
Cc1noc(C2CCN(C(C)c3nc(C4CC4)no3)CC2)n1 (stereo not drawn) | 2.218%
